Assay [1] relates to Plasmodium falciparum Sir2 (PF13_0152, Sir2A). The assay is described as follows: pfSir2 binders on small-molecule microarrays, primary screen, biochemical, small-molecule microarray, 635 nm fluorescence (AID 1098).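 Further: score merges spot fluorescence intensity with its signal-to-noise ratio.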 To be noted: small-molecule microarray binding, fluorescence 635 nm; higher = more signal.
Assay [2] can be described thus: small-molecule microarray binders of probe aDKK1, primary screen, biochemical, biotinylated probe, 635/667 nm fluorescence (AID 1099).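 Further: score merges 667nm spot fluorescence with signal to noise across triplicate slides; reference of the scale not given here.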 To be noted: higher = more signal.
Assay [3] in a line: small-molecule microarray binders of probe aCHRDL2, primary screen, biochemical, biotinylated probe, 635/667 nm fluorescence (AID 1100). To be noted: higher = more signal.
The nature of assay [4]: splicing luciferase reporter signal modulators, primary screen, spliceosome inhibition project, cell-based, HEK293, splice +/- reporter (AID 1101).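 Further: HEK293 cells carrying a splicing-competent luciferase reporter gene; test concentration not given here.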 To be noted: luminescence, 24 h, higher = more signal, called active from +8 up or from −8 down.
Assay [5] has as its target Fibroblast growth factor 10 (Homo sapiens) (UniProt O15520). The assay is described as follows: FGF10 binders on small-molecule microarrays, primary screen, biochemical, small-molecule microarray, 635 nm fluorescence (AID 1102). To be noted: FGF10 binding, fluorescence 635 nm, higher = more signal.
Assay [6] relates to glycogen synthase kinase-3 (GSK3A per assay name; protocol says GSK3B). The assay is described as follows: GSK3 binders on small-molecule microarrays, primary screen, biochemical, small-molecule microarray, 635 nm fluorescence, GSK3A (AID 1103). Further: the record names both GSK3A and GSK3B. To be noted: small-molecule microarray binding, fluorescence 635 nm; higher = more signal.
For assay [7], the target named is Epidermal growth factor receptor (Homo sapiens) (UniProt P00533). In words: EGFR binders on small-molecule microarrays, primary screen, biochemical, small-molecule microarray, 635 nm fluorescence (AID 1104).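 Further: score merges 667 nm emission intensity with spot signal to noise over triplicate slides.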 To be noted: EGFR binding, higher = more signal.
Chain of Epidermal growth factor receptor (Homo sapiens) (P00533 whole entry, looked up): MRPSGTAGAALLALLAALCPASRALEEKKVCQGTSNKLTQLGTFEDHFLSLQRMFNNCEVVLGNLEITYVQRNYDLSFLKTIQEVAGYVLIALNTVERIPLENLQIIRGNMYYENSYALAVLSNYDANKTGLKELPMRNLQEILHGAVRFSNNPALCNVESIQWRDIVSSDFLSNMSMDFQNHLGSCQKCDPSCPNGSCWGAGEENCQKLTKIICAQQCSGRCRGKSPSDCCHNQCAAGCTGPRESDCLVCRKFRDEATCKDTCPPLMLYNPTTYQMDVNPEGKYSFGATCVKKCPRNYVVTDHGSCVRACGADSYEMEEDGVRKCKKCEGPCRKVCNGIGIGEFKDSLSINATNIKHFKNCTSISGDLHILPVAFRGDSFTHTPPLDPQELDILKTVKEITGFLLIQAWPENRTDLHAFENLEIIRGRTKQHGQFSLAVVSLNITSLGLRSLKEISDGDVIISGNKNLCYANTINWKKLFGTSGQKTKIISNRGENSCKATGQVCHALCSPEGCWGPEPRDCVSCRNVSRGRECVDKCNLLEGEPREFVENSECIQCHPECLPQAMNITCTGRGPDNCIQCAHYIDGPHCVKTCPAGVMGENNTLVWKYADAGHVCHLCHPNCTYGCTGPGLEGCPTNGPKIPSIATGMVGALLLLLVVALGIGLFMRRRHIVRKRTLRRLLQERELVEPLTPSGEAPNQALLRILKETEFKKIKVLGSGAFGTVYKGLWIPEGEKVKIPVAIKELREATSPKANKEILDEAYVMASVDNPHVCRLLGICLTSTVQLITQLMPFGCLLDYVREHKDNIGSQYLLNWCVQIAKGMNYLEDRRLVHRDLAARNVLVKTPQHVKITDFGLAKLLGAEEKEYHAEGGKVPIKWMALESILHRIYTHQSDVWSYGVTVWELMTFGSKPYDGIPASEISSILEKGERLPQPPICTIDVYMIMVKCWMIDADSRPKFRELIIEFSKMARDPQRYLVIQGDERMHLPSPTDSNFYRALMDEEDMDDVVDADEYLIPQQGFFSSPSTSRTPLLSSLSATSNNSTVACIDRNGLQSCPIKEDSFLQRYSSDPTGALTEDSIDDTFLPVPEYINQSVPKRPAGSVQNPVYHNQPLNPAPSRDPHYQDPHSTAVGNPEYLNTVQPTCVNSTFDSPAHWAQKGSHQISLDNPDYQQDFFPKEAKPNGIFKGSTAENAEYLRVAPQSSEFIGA
Assay [8] deals with Follistatin-related protein 3 (Homo sapiens) (UniProt O95633). The assay is described as follows: FSTL3 binders on small-molecule microarrays, primary screen, biochemical, small-molecule microarray, 635 nm fluorescence (AID 1105).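 Further: score merges emission near 667 nm and signal to noise per printed spot across three slides.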 To be noted: FSTL3 binding, higher = more signal.
Chain of Follistatin-related protein 3 (Homo sapiens) (O95633 whole entry, looked up): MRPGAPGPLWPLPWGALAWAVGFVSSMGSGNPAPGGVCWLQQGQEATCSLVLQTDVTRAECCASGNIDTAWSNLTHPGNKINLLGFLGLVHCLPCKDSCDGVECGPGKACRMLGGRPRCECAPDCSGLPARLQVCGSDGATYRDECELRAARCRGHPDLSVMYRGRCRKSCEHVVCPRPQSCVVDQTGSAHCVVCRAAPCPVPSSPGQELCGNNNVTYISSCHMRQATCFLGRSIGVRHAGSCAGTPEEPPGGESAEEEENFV
For assay [9], the target named is Dickkopf-related protein 1 (Homo sapiens) (UniProt O94907). The assay is described as follows: DKK1 binders on small-molecule microarrays, primary screen, biochemical, small-molecule microarray, 635 nm fluorescence scan (AID 1106).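 Further: score merges emission near 667 nm with signal to noise over three replicate slides.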 To be noted: DKK1 binding, higher = more signal.
Chain of Dickkopf-related protein 1 (Homo sapiens) (O94907 whole entry, looked up): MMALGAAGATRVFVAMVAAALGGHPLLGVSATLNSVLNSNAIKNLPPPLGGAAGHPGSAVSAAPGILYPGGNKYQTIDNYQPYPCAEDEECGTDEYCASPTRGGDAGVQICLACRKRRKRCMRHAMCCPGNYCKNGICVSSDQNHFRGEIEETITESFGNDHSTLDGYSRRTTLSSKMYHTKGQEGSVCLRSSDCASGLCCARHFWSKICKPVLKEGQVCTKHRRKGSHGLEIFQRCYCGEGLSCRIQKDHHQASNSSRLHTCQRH
Assay [10] relates to Inhibin beta A chain (activin A). In words: INHBA (activin A) binders on microarrays, primary screen, biochemical, small-molecule microarray, 635 nm fluorescence scan (AID 1107).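 Further: mouse activin A protein probed at 4.33 µg/mL on printed slides; score merges bound-protein fluorescence near 667 nm with spot signal-to-noise.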 To be noted: small-molecule microarray binding, higher = more signal.

Active and inactive are the calls of the source.

Chain of Fibroblast growth factor 10 (Homo sapiens) (O15520 whole entry, looked up): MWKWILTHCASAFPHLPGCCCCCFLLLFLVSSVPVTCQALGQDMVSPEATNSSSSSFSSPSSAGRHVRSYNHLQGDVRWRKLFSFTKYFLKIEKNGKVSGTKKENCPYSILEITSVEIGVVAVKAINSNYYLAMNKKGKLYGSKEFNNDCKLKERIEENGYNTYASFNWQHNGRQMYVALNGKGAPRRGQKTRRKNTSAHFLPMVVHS

In the case of `COC(=O)[C@@]1(Cc2ccccc2)[C@H]2c3cc(C(=O)N(C)C)n(Cc4ccsc4Br)c3C[C@H]2CN1C(=O)c1ccccc1`, the composite z-score in [1] is -0.0533; in assay [2], 0.894; in assay [3] it was 1.17; in assay [5], 1.02; in [6], 0.439; in assay [7], -0.354. For the same compound, the composite z-score in assay [8] was 1.12; in assay [9], -0.506; in assay [10], 0.669. Further, the z-score in [4] was -1.3 (inactive).

Take `CC(C)N1C(=O)[C@@]2(Cc3ccccc31)c1ccccc1C(=O)N(Cc1ccccc1Cl)[C@H]2c1ccc(CO)cc1`: the composite z-score in assay [1] is 0.465; in [2], -0.0724; in assay [3], 0.621; in [5], -1; in assay [6], -1.24; in [7] it was -1.25. Moreover, the results for the composite z-score in [8], in assay [9] and in assay [10] were -0.785, -0.979 and 0.781, respectively. The z-score in assay [4] was -1 (inactive).

As to `CCC(CC)C(O)C1C=CC2C(=O)NC(=O)C2N1Nc1ccccn1` (stereo not given), the composite z-score in assay [1] was 0.259; in assay [2] it was 0.572; in assay [3], -0.705; in assay [5] it was 0.269; in [6], 0.291; in [7], 0.384. The results for the composite z-score in assay [8], in assay [9] and in [10] were 0.584, 0.816 and 1.29, respectively. The z-score in assay [4] was 1.17 (inactive).

For `COCCOC(=O)N1C(=O)[C@@]2(c3cc(C#CCC(C(=O)OC)C(=O)OC)ccc31)[C@H](C(=O)Nc1nc3ccccc3s1)[C@H]1C(=O)O[C@H](c3ccccc3)[C@H](c3ccccc3)N1[C@@H]2c1ccccc1OCCO`, the composite z-score in assay [1] is 1.52; in assay [2], 0.467; in assay [3], 0.76; in [5], 0.634; in assay [6], 1.04; in assay [7], 0.231. For the same compound, the figures for the composite z-score in assay [8], in [9] and in assay [10] were 1.29, -0.154 and 0.046, respectively. Further, the z-score in [4] was 0.952 (inactive).

Take `[N-]=[N+]=NCc1ccccc1[C@@H]1OC(c2ccc(OCCCO)cc2)=N[C@]1(Cc1ccccc1)C(N)=O`: the composite z-score was 1.01 in assay [1]; 0.758 in assay [2]; 0.864 in assay [3]; 1.42 in assay [5]; 1.3 in assay [6]; -0.592 in [7]. Also, the composite z-score in assay [8] was 0.881; in [9], -0.117; in assay [10], 0.857. In addition, the z-score in assay [4] was -1.16 (inactive).

As for `CC(=O)NCCCC[C@@H]1NC(=O)[C@H]2C[C@@H](C(=O)NCCCCCCNC(=O)CS)[C@@H](c3ccc(O)cc3)N2C1=O`, the composite z-score in assay [1] is 0.629; in assay [2], -0.0749; in [3], 0.986; in assay [5], 0.0258; in [6], 0.0703; in assay [7], -0.728. The composite z-score in assay [8] is -0.961; in assay [9], -0.788; in assay [10], -1.11. The z-score in assay [4] is -0.401 (inactive).

Regarding `O=C1N[C@@H](Cc2ccccc2)C(=O)N2[C@@H]1C[C@@H](C(=O)O)[C@H]2c1cccc(OCCO)c1`, the composite z-score in assay [1] came out at 1.56; in [2], 0.0092; in assay [3], 0.18; in assay [5], 1.45; in assay [6] it was 1.29; in assay [7] it was 0.334. Moreover, the results for the composite z-score in [8], in [9] and in assay [10] were 0.798, 1.18 and 0.806, respectively. The z-score in [4] is 0.152 (inactive).

Turning to `COc1ccc(C(O)C2C=CC3C(=O)N(Cc4ccccc4)C(=O)C3N2n2cnnc2)cc1OCc1ccccc1` (stereo not given), the composite z-score in [1] is 0.504; in assay [2], -0.0756; in assay [3] it was 0.432; in assay [5] it was -0.245; in assay [6], 0.332; in assay [7], -0.283. Further, the composite z-score is 0.308 in [8], -0.192 in assay [9] and 0.586 in assay [10]. The z-score in assay [4] is -1.91 (inactive).

Turning to `CC(C)=CCCC(C)=CC(O)C1C=CC2C(=O)N(C)C(=O)C2N1Nc1ccccc1` (stereo not given), the composite z-score was 0.854 in assay [1]; 0.473 in assay [2]; 0.55 in assay [3]; 0.914 in assay [5]; 1.31 in [6]; 1.52 in assay [7]. Further, the composite z-score was found to be 1.47 in assay [8], 0.893 in [9] and 1.07 in assay [10]. The z-score in assay [4] is 3.04 (inactive).

Regarding `CCOC(=O)C1=CC[C@@H](c2ccccc2)N(S(=O)(=O)c2ccc(C)cc2)[C@H]1c1ccccc1C`, the composite z-score in assay [1] is 1.42; in assay [2], 0.311; in [3], 0.431; in assay [5], 0.607; in [6], 0.683; in assay [7], 0.375. Besides, the composite z-score in assay [8] was 1.05; in assay [9] it was 0.349; in assay [10], 0.97. Moreover, the z-score in assay [4] was -0.876 (inactive).

Regarding `[N-]=[N+]=NCc1ccccc1[C@@H]1OC(c2ccc(OCCCO)cc2)=N[C@]1(Cc1ccccc1)C(=O)NCC(O)CO` (stereo not given in full), the composite z-score in assay [1] is 0.62; in assay [2], 0.914; in assay [3] it was 0.956; in [5], 0.899; in assay [6] it was 0.0871; in [7], -0.519. For the same compound, the composite z-score in [8] is -1.19; in assay [9], -0.889; in assay [10], 0.68. Moreover, the z-score in assay [4] was 0.371 (inactive).

Take `CCCC#C[Si](O[C@H](CC)c1cn(Cc2cccc(Cl)c2)nn1)(C(C)C)C(C)C`: the composite z-score is 0.377 in assay [1]; -0.23 in [2]; -0.45 in assay [3]; 1.11 in assay [5]; 1.05 in assay [6]; 0.484 in [7]. The composite z-score was 0.566 in assay [8], 0.52 in assay [9] and -0.121 in [10]. In addition, the z-score in [4] is -1.01 (inactive).

As for `COCCOC(=O)N1C(=O)[C@@]2(c3cc(C#Cc4ccc(OC)cc4)ccc31)[C@H](c1ccc(OCCO)cc1)N1[C@H](c3ccccc3)[C@H](c3ccccc3)OC(=O)[C@H]1[C@@H]2C(=O)N1CCN(c2ncccn2)CC1`, the composite z-score in [1] is -0.0214; in assay [2], 0.775; in [3], 0.257; in assay [5] it was 0.703; in [6], 1.28; in [7], 0.667. Besides, the composite z-score is 1.27 in [8], 1.28 in assay [9] and -0.0857 in [10]. Also, the z-score in assay [4] is -0.449 (inactive).

Consider `CC(C)C(O)C1C=CC2C(=O)NC(=O)C2N1Nc1ccc(Cl)cc1Cl` (stereo not given), for which the composite z-score is 0.686 in assay [1]; 1.2 in assay [2]; 1.37 in assay [3]; -0.0826 in assay [5]; -0.234 in assay [6]; -0.0718 in assay [7]. In addition, the figures for the composite z-score in assay [8], in assay [9] and in [10] were -0.265, -0.939 and 1.47, respectively. Moreover, the z-score in [4] is 1.54 (inactive).

Consider `COC(=O)[C@@]1(Cc2ccc(OC)cc2)[C@H]2c3cc(C(=O)N(C)C)n(CCc4ccccn4)c3C[C@H]2CN1C(=O)c1ccccc1`, for which the composite z-score was 0.566 in [1]; 1.62 in assay [2]; 1.41 in assay [3]; 0.286 in [5]; -0.133 in [6]; -0.011 in assay [7]. Also, the results for the composite z-score in assay [8], in assay [9] and in assay [10] were 0.0285, -0.586 and 0.937, respectively. For the same compound, the z-score in assay [4] was 0.317 (inactive).

Turning to `CC(C)C[C@@H]1NC(=O)[C@H](C(C)C)NC(=O)[C@@]23C(=O)N[C@@H](Cc4ccccc4)C2[C@H](C)[C@@]2(C)O[C@H]2C3/C=C/CC/C=C/CNC1=O` (stereo not given in full), the composite z-score in assay [1] is 0.26; in assay [2] it was -0.189; in assay [3] it was -0.263; in [5], 1.16; in assay [6], 0.94; in assay [7], 0.467. In addition, the composite z-score stood at 1.37 in assay [8], 0.384 in assay [9] and 1.35 in [10]. The z-score in assay [4] was -0.76 (inactive).

Values taken from PubChem BioAssay.
